# This is a sample that favours compounds with a hit; in the whole collection about 0.48% have one here.
# SRC3 inh – inhibits human SRC3 coactivator; HEK293 GAL4-SRC3 luciferase reporter, luminescence; inhibition, % at 3.6 µM; actives 0.17% (n = 360,000); AID 588352;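 active means inhibition above a per-campaign cutoff, the mean of all compounds plus 3 SD, cut at about 60% in these data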;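 further: 0% = DMSO-treated cells and 100% = gossypol-treated cells at 36 µM; higher means less SRC3-driven luciferase light from the GAL4 reporter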
# Target sequence (Q9Y6Q9 whole entry, looked up, the tested form may be a part): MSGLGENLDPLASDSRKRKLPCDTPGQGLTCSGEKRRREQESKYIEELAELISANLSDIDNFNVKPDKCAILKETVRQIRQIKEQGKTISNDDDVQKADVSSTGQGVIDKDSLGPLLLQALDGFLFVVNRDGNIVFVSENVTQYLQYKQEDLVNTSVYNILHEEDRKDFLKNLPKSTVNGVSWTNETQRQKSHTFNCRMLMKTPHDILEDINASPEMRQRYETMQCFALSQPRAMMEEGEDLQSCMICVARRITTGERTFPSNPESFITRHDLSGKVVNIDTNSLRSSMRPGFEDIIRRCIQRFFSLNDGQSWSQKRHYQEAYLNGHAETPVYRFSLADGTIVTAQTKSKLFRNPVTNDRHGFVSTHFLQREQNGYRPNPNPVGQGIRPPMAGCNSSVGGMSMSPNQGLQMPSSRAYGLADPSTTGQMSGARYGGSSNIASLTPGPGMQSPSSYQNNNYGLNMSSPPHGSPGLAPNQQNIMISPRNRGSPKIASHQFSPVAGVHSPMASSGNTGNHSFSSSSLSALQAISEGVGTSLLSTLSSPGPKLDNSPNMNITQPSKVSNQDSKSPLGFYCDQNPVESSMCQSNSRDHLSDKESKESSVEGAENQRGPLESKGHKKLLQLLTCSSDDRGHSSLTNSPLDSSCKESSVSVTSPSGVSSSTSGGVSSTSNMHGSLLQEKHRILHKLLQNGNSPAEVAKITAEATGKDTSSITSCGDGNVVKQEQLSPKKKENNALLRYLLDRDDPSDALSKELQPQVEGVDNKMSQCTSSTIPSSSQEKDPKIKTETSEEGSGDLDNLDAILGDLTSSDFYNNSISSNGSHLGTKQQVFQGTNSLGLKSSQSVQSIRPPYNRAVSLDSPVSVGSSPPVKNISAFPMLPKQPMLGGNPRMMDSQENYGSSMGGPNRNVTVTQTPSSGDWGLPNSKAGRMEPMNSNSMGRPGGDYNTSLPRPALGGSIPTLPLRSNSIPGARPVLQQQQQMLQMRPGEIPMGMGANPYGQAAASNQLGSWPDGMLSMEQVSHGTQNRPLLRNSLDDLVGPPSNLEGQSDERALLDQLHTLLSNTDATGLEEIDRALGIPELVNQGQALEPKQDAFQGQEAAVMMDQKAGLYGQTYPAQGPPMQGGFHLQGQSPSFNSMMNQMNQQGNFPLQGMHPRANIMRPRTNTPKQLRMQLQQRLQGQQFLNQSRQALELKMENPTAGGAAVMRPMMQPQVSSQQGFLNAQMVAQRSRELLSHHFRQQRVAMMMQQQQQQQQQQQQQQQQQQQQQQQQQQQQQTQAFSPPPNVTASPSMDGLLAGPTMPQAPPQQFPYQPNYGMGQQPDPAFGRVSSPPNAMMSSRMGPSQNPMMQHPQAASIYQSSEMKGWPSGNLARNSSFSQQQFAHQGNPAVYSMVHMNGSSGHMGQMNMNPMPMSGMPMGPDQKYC
# LGR2 inh – Drosophila LGR2 receptor signaling inhibition | HEK293 LGR2, CRE-luciferase, bursicon-stimulated, 4 h | inhibition, % at 9.99 µM | actives 0.35% (n = 380,000) | AID 720647;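 active means drop in luminescence signal, shown as inhibition above about 50% in the replicate tests, limit read from the data, passing the limit was not always enough; inconclusive means probably only some replicates passing the limit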;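 further: agonist challenge used bursicon conditioned medium at about half maximal strength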
# SRC2 inh – inhibits human steroid receptor coactivator 2; Q15596; HEK293 GAL4-SRC2 luciferase reporter, luminescence; inhibition, % at 9 µM; actives 0.17% (n = 370,000); AID 651957;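 active means inhibition above the mean inhibition of all tested compounds plus 3 SD, set per campaign, cut at about 52% in these data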;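 further: 0% = DMSO treated cells and 100% = cells given Gossypol at 36 µM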
# NR5A2 inv ag – inverse agonists of human LRH-1 (NR5A2). O00482. HEK293T StAR-luciferase reporter, LRH-1 transfected, 24 h. inhibition, % at 3.6 µM. actives 0.13% (n = 360,000);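 active means inhibition above the mean inhibition of all tested compounds plus 3 SD, cut at about 73% in these data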;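 further: 0% = DMSO wells and 100% = reporter-only cells lacking LRH-1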
# SRC1 inh – human NCOA1 inhibition; Q15788; HEK293 GAL4-SRC1 luciferase reporter, luminescence; inhibition, % at 3.6 µM; actives 0.12% (n = 360,000); AID 588354;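 active means inhibition above the campaign mean plus 3 SD, with each screening campaign given its own cutoff, cut at about 60% in these data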;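 further: 0% = DMSO treated cells and 100% = gossypol at 36 µM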
# An asterisk follows results filed as active; ? = inconclusive; / = no result given.
SMILES,SRC3 inh,LGR2 inh,SRC2 inh,NR5A2 inv ag,SRC1 inh
CCCCCCCn1ccc(=N)cc1,24,/,3,79*,23
N=c1c2c(n(Cc3ccc(F)cc3)c3c1CCC3)CCC2,50,-3,16,74*,36
CCCC#Cc1ccc2c(c1)O[C@H](CN(C)Cc1ccccc1)[C@@H](C)CN([C@H](C)CO)S2(=O)=O,/,3,/,/,/
COc1ccc(N(C(=O)c2ccncc2)S(=O)(=O)c2ccc3c4c(cccc24)C(=O)N3C)cc1,0,72*,3,-1,-8
CCCC(=O)N1CC2(CCN(C)CC2)c2c(n(C)c3cc(OC)ccc23)[C@@H]1CO,/,-15,/,/,/
O=C(/C=C\Nc1ccccn1)c1ccccc1,-64,/,-27,-126,-76
O=[N+]([O-])c1ccc(NC(c2ccccc2)c2ccc3cccnc3c2O)cc1 (centres undefined),87*,27,20,38,73*
CC(=O)c1ccc(Nc2cc(C)nc3c(C)cc(C)cc23)cc1,7,99*,-19,21,5
c1ccc(-n2ncc3c(N4CCCCC4)ncnc32)cc1,-2,61*,9,-63,3
CCn1c2c(c(=N)c3c1CCC3)CCC2,9,-8,32,-10,8
Cc1ccccc1OCc1n(CC(=O)OC2CC(C)CCC2C(C)C)c2ccccc2[n+]1C (centres undefined),34,75*,6,24,-5
COc1ccc(OC)c2sc(N3CCc4ccccc4C3)nc12,3,-9,-5,-15,4
CN=c1scc(-c2ccccc2F)n1/N=C/c1ccc(O)c(O)c1O,-32,70*,-6,-52,-81
CC(=O)NC(c1cccc([N+](=O)[O-])c1)c1ccc2cccnc2c1O (centres undefined),15,45,34,83*,21
O=C(Nc1nc2ccc(F)cc2s1)c1ccccn1,/,90*,-55,/,/
Cc1nc2sc(-c3ccccc3)cc2c(=O)n1-n1cccc1,-76,/,-30,-163,-117
C[C@@H]1CN([C@H](C)CO)C(=O)c2cccc(NC(=O)C3CCCCC3)c2O[C@H]1CN(C)S(=O)(=O)c1ccccc1,/,-17,/,/,/
CC(C)c1cn(CC[C@H]2CC[C@H](NC(=O)C3CCCC3)[C@@H](CO)O2)nn1,/,1,/,/,/
COc1ccc(/C=N/NS(=O)(=O)c2ccc(C)cc2)cc1OC(=O)c1ccccc1,14,/,11,-6,-3
Cc1ccccc1C1=NC(C(F)(F)F)(C(F)(F)F)c2c(n(C)c(=O)n(C)c2=O)N1,15,11,12,11,6
Cc1cccc(-c2nnc(-c3cccc4ccccc34)o2)c1,-88,-25,-27,-84,-104
C=CCN=C1NC(CCc2ccccc2)C(C(=O)OC)=C(C)N1Cc1cccc(C(F)(F)F)c1 (centres undefined),/,62*,2,/,/
CCC(=O)N1CC2(CCN(S(C)(=O)=O)CC2)c2c(n(C)c3cc(OC)ccc23)[C@H]1CO,/,-2,/,/,/
O=C(O)CCC(=O)Nc1nnc(C(F)(F)F)s1,7,/,-15,4,-4
Cn1nnnc1Sc1ncnc2scc(-c3ccc(-c4ccccc4)cc3)c12,-3,10,4,42,-25
SMILES,SRC3 inh,LGR2 inh,SRC2 inh,NR5A2 inv ag,SRC1 inh
CCOC(=O)c1ccc(NC(=O)COc2ccccc2CNCCc2ccccc2)cc1,26,71*,-2,10,-6
COc1ccc(-c2nc(-c3ccccn3)ncc2S(C)(=O)=O)cc1,-11,2,9,-7,-1
C[C@@H]1CN([C@H](C)CO)C(=O)c2cc(C#Cc3ccccc3)cnc2O[C@H]1CN(C)C(=O)CN(C)C,/,-13,/,/,/
COc1cc(/C=N/O)ccc1OCc1ccc(C(=O)O)cc1,-84,/,-44,-214,-135
O=C(NCCc1c[nH]c2ccccc12)c1ccc([N+](=O)[O-])o1,2,13,52*,55,22
C#CCN(C[C@@H]1[C@@H](OC(=O)NCC2CCCCC2)[C@@H](OC(=O)NCC2CCCCC2)Cn2c(=O)ccc(=O)n21)S(=O)(=O)c1ccc(C)cc1,7,72*,31,59,-5
CC(=O)Nc1cccc(C(=O)/C=C/c2ccc(Br)cc2)c1,44,60*,11,19,18
C[C@@H]1CCCCO[C@@H](CN(C)C(=O)Nc2ccccc2)[C@H](C)CN([C@@H](C)CO)C(=O)c2cc(NC(=O)c3ccccc3)ccc2O1,/,4,/,/,/
O=C(Nc1ccc([N+](=O)[O-])cc1)Nc1ccc(OC(F)F)c(Cl)c1,75*,20,0,10,32
O=C1CCCCCN1C(=O)c1ccccc1,-6,10,-1,14,-12
Cc1ccc(/C=C2/CNC/C(=C/c3ccc(C)cc3)C2=O)cc1,12,55*,-54,80*,36
COC(=O)C1=C(C)N(Cc2cccc(C(F)(F)F)c2)C(=NCc2ccc(OC)cc2)NC1c1cccc(Cl)c1 (centres undefined),/,59*,-1,/,/
Fc1ccc(-n2nnc(-c3cccnc3)n2)cc1,-92,-14,-62,-89,-56
Cc1c(CC(=O)NCCCC(=O)O)c(=O)oc2cc3oc4c(c3cc12)CCCC4,-20,9,-22,-17,-6
COc1ccc(C(=O)/C=C/C(=O)N(CC(=O)NC2CCCCC2)Cc2ccccc2)c(O)c1,4,100*,-8,-10,-1
O=C(/C=C/c1ccccc1)C1C(=O)c2ccccc2C1=O,-27,-1,-77,-44,-41
CO[C@@H]1CN(C)C(=O)c2ccc(NS(=O)(=O)c3cccc(F)c3)cc2OC[C@@H](C)NC[C@@H]1C,/,5,/,/,/
COc1ccc(CNC(=O)c2c(C)oc3c2C(=O)c2ccccc2C3=O)cc1,-13,77*,-7,12,13
Nc1ccc(-c2nc3ccccc3s2)cn1,-94,-78,-41,-142,-112
COc1ccc(N/C=C/C(=O)c2ccccc2)cc1,-86,65*,-69,-172,-94
CCc1ccc(/C=C/C(=O)C2C(=O)c3ccccc3C2=O)cc1,-78,62*,-48,-14,-51
CC(=O)NC(c1ccc(C(C)C)cc1)c1ccc2cccnc2c1O (centres undefined),82*,22,35,90*,68*
CO[C@@H]1CN(C)C(=O)c2ccc(NC(=O)c3ccc(F)cc3)cc2OC[C@@H](C)NC[C@@H]1C,/,-1,/,/,/
CCCCn1c2c(c(=N)c3c1CCC3)CCC2,28,6,16,45,30
CC1(C)Cc2nc3oc4c(=O)n(CC(=O)Nc5ccccc5)cnc4c3cc2CO1,-12,-9,-29,5,-27
CNC(=S)Nc1ccc(-c2nc3ccc(C)cc3s2)cc1,-104,53*,-59,-120,-147
CN(C)c1ccc(C=Cc2nccc3ccccc23)cc1,-75,4,5,-74,-83
